# PubChem BioAssay AID504339 (National Center for Advancing Translational Sciences (NCATS), 2011)
# In all, about 390,000 compounds went through this assay and about 17,000 (4.4%) were called active. About 8% were inconclusive and are not listed. This excerpt belongs to a sample that is enriched for actives. Unmarked numbers belong to inactive results. The call rests on the fitted dose curve; in most records, active means well fitted inhibition curve with a large enough effect; inconclusive means small, poorly fitted or top-dose-only effect; inactive means no such curve, though single readings can be large or run the other way.
# Biological target: Lysine-specific demethylase 4A (Homo sapiens) (UniProt O75164)
# Sequence (O75164 whole entry, looked up, the tested form may be a part): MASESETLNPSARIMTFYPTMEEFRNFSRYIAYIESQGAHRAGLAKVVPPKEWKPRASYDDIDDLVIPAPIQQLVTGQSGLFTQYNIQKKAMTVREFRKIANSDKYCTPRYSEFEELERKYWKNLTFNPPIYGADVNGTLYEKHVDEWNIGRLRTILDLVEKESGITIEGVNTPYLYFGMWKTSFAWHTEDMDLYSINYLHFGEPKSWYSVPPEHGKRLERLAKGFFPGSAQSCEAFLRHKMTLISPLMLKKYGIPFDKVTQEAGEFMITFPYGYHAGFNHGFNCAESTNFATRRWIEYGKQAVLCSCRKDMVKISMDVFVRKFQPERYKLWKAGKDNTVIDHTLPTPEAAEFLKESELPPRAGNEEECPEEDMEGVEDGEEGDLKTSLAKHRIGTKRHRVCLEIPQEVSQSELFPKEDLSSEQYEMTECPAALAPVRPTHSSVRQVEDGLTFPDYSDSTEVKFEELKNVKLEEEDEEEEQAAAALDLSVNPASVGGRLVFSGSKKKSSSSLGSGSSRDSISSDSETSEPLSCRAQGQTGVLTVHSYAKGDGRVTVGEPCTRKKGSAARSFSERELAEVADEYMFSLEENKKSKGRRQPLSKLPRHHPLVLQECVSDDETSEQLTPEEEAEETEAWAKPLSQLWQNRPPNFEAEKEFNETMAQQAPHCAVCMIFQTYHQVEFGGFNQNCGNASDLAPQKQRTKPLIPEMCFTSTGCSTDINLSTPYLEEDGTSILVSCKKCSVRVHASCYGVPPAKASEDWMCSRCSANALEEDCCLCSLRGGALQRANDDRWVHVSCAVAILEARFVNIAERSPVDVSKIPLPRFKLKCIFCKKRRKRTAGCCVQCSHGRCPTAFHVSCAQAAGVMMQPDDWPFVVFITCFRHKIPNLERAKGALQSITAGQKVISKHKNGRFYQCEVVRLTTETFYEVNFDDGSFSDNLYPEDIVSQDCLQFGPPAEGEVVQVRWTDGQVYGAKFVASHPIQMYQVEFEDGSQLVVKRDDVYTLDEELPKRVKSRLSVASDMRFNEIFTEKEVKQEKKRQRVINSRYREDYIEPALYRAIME
# Assay: qHTS Assay for Inhibitors of JMJD2A-Tudor Domain; further: nearly all actives have a fitted effect of over 50% in size
# Details: AlphaScreen JMJD2A-Tudor / H3K4me3 peptide binding; series mostly up to 114 µM; activity change, negative = inhibition: at the top concentration
# Source text: JMJD2A is a jumonji-domain-containing lysine demethylase that uses Fe(II) together with 2-OG to effect oxidative demethylation of histones. Methylation is one of many […] modification that affect epigenetic transcription. […] It is proposed that the functions of JmjD2A binding to the histones, is to maintain marks after they are installed and to spread the modifications by […], establishing a self-propagating cycle for rapid methylation over a large area of chromatin. […] Thus, small molecule targeting of the JMJD2A-tudor domain interaction with its target methylhistone mark is expected to enable sophisticated experiments probing the fine regulatory pathways leading to selective demethylation of a given methyllysine locus based on the methylation state of adjacent histone marks. A quantitative high throughput AlphaScreen has been developed to identify small molecule inhibitors based on a protocol published by NCGC and SGC [4].
# Although AlphaScreen has significant advantages with its utility in a variety of epigenetic target assays, the primary screening data provided in this deposition should be used with caution due to the prevalence of screening artifacts. The top compound concentration tested was high (>100uM) in this assay, which increases number of actives and potential artifacts. An AlphaScreen counterscreen is highly recommended to be run against any putative actives to eliminate non-specific artifacts. Alternatively, one can use other AlphaScreen assays in PubChem to filter out promiscuous hits.
# [1] Lee, J. et al. Distinct binding modes specify the recognition of methylated histone H3K4 and H4K20 by JMJD2A-tudor. Nat Struct Mol Biol. 15(1); 109-11. 2008. PMID: 18084306
# [2] Yasgar, et al. Compound Management for Quantitative High-Throughput Screening. JALA. 2008 Apr;13(2):79-89. PMID: 18496600
# [3] Inglese, et al. Quantitative high-throughput screening: a titration-based approach that efficiently identifies biological activities in large chemical libraries. Proc Natl Acad Sci. 1;103(31):11473-8. 2006. PMID: 16864780
# [4] Quinn et al. A homogeneous method for investigation of methyl-dependent protein-protein interactions in epigenetics. Nucleic Acids Res., 38(2):e11. 2010. PMID: […]
# [5] Baell,Holloway. New substructure filters for removal of pan assay interference compounds (PAINS) from screening libraries and for their exclusion in bioassays. J Med Chem. 53(7):2719-40. 2010. PMID: 20131845
# NIH Molecular Libraries Probe Production Network [MLPCN]
# NIH Chemical Genomics Center [NCGC]
# Structural Genomics Consortium (SGC)
# To each well of a 1,536w plate, 2ul of JMJD2A-Tudor (final 100nM) and 1ul biotinylated histone peptide methylated at Lys4 [b-H3(1-18)K4me3] (final 50nM) were added in 1x PBS buffer, pH 7.4, containing 0.01% Tween-20, using a nanoliter dispenser. Formation of a protein-peptide complex proceeded at room temperature for 30 min. A Kalypsys pin-tool transferred 23nl of library compound solution in DMSO to each well. Following a 30 min incubation of the protein-peptide complex with compounds at room temperature, a mixture of 40 µg/mL each streptavidin-coated donor and nickel chelate acceptor AlphaScreen beads (final 10 µg/mL) was added in a 1ul dispense for a final volume of 4ul, followed by a brief centrifugation (1000 rpm, 1 min). Plates were incubated protected from the light for 20 min at room temperature. Microplates were then read on an EnVision multilabel plate reader using the 1,536 plate HTS AlphaScreen aperture (excitation time 80 ms, measurement time 240 ms).
# On the % scale 0 is the no-effect control and ±100 the full control effect; potency means the concentration at half of the fitted maximal effect.
Structure (SMILES),"activity change, negative = inhibition",Potency
CCOc1ccc(C(=O)N(Cc2ccc(N(C)C)cc2)C2CCS(=O)(=O)C2)cc1 (stereo not given),-25.5%,
O=C(NCCCN1CCOCC1)c1ccc2c(c1)N(Cc1cccc(F)c1)C(=O)c1ccccc1S2,0.389%,
COC(=O)c1ccc(C(NC(=O)OCc2ccccc2)/C(C)=C/[C@@H](C)C(=O)NCc2ccc(OC)c(OC)c2)cc1 (stereo not given in full),-17.3%,
CCOc1ccc(C2c3[nH]c4ccccc4c3CCN2Cc2cccn2-c2ncccn2)cc1 (stereo not given),,44.7 µM (active)
Cc1cccc(NC(=O)Cn2nc(-c3ccc(Cl)cc3)c3ccccc3c2=O)c1,4.84%,
CN(C(=O)c1ccccn1)c1nnc(-c2ccccn2)s1,-13.5%,
O=c1nc(NO)ccn1C1CCCO1 (stereo not given),,8.91 µM (active)
CCOCCCNC(=O)c1c(NC(=O)Cc2coc3ccc(C)cc23)sc2c1CCC2,-22.9%,
COc1cccc(CNC(=O)C2CCN(S(=O)(=O)c3ccc4c(ccn4C)c3)CC2)c1,-20.1%,
COc1ccc(CCNC(=O)c2c3c(nc4ccccc24)C(=O)N(C2CCCCC2)C3)cc1OC,-15.3%,
Cc1cccc(N2CCN(C(=O)Cn3ncc4c5ccccc5n(C)c4c3=O)CC2C)c1 (stereo not given),0.336%,
COc1cc(OC)c2c(c1C(CCN1CCCCC1)c1ccc(N(C)C)cc1)OC(=O)CC2c1ccc(N(C)C)cc1 (stereo not given),,35.5 µM (active)
CC(=O)OC(COc1ccc(F)cc1)Cn1cnc2ccccc21 (stereo not given),,79.4 µM (active)
Cc1nn2c(=O)cc(COC(=O)c3cccc(NC(=O)COc4ccccc4Cl)c3)nc2s1,-21.9%,
O=C(c1ccc(S(=O)(=O)N2CCCC2)cc1)N1CCN(c2ccccc2F)CC1,0%,
C=CCn1c(COc2cccc3cccnc23)nnc1SCC(=O)OC,-7.94%,
O=[N+]([O-])c1ccc(N2CCN(c3ccc(O)cc3)CC2)c(Cl)c1,,44.7 µM (active)
COc1cc(C2C(C(=O)c3ccc(C)o3)=C(O)C(=O)N2CCc2ccccc2)ccc1O (stereo not given),,17.8 µM (active)
CCOC(=O)CSc1ncc(-c2cccc(Cl)c2)cn1,77.5%,
COc1cc(OC)c(C(=O)NCc2ccc3c(c2)OCO3)cc1OC,-16.7%,
Cc1cccc(NC(=O)CSc2nnc(CNC(=O)c3cccc(C)c3)n2-c2ccccc2)c1,-19.5%,
CCCOc1cccc(C(=O)Nc2cccc(NC(=O)c3ccc(C(C)(C)C)cc3)c2)c1,-10.5%,
CCCOc1ccc(C2c3c(-c4ccccc4O)n[nH]c3C(=O)N2Cc2cccnc2)cc1 (stereo not given),,inactive
CCOc1ccccc1CNC(=O)C1CCCN(S(=O)(=O)c2ccc3c(ccn3C)c2)C1 (stereo not given),-24%,
CCOC(=O)C1(C)NC(c2ccco2)C2C(=O)N(c3ccccc3)C(=O)C21 (stereo not given),-18.4%,

Structure (SMILES),"activity change, negative = inhibition",Potency
Cc1nn(-c2ccccc2)c(Cl)c1/C=N/NC(=O)c1nn(C)cc1[N+](=O)[O-],15.2%,
CCCN1C(=O)C(O)(CC(=O)c2ccc(CC)cc2)c2cc(Br)ccc21 (stereo not given),-26.8%,
CNc1nc(=O)n(C2CCCO2)cc1C (stereo not given),-6.25%,
O=C(CC1Oc2ccccc2NC1=O)NCc1ccc(F)cc1 (stereo not given),3.64%,
Cc1cccc(CC(=O)Nc2cccc(-c3cn4cccnc4n3)c2)c1,-21.6%,
Cc1nc(SCC(=O)N2CCN(c3ccccc3)CC2)[nH]c(=O)c1C,-9.03%,
CN(Cc1ccccc1)c1ccc(-c2nc(-c3ccccc3)no2)cc1[N+](=O)[O-],-8.94%,
COC(=O)c1ccc(N2CCOCC2)c(NC(=O)c2ccc3c(c2)OCCO3)c1,-0.69%,
CC1CCCN(c2cc3c(cc2F)c(=O)c(S(=O)(=O)c2cccc(Cl)c2)cn3Cc2ccccc2)C1 (stereo not given),-8.25%,
O=C(COc1ccccc1Cl)Nc1ccc2nc(SCC(=O)N3CCCC3)sc2c1,-12.6%,
c1ccc(Cn2nnc3c(N4CCCCC4)ncnc32)cc1,16.3%,
COc1ccc(-c2nc(SCC(=O)N3CCOCC3)n[nH]2)cc1,-4.35%,
CCOC(=O)C[C@H]1c2ccc(C(F)(F)F)cc2S(=O)(=O)N1c1ccccc1,-14.3%,
CC(C)=CCc1ccc(O)c(=O)cc1C(C)C,,56.2 µM (active)
Cc1ccc(C(=O)NC2CCN(C#N)CC2)cc1,-11.6%,
CC1(C)C2CCC1(C)C(OC(=O)c1ccc(O)cc1)C2 (stereo not given),-15%,
CCN1CCN(CCCNC(=O)c2cnn(-c3ccc(C)cc3C)c2C2CCN(C(=O)OC(C)(C)C)CC2)CC1,-25.9%,
COc1ccccc1C(=O)N/C(=C/c1ccco1)C(=O)Nc1ccc(C(=O)O)cc1,,25.1 µM (active)
O=C(NCC(c1cccnc1)N1CCc2ccccc21)c1cccc(C(F)(F)F)c1 (stereo not given),-7.89%,
CCOC(=O)c1ccc(NC(=O)CSc2nc3c([nH]c4ccccc43)c(=O)n2C)cc1,2.9%,
COc1ccc(CNC(=O)c2ccc3c(c2)nc2n3CCOC2)c(OC)c1,-9.74%,
O=C(NCCc1ccccc1)c1ccc2c(c1)N(Cc1ccc(F)cc1)C(=O)c1ccccc1S2(=O)=O,-2.36%,
Fc1ccc(-c2nn(-c3ccccc3Cl)c3c2cnc2ccccc23)cc1,-10.6%,
Cn1c(-c2sccc2OCc2cccc(C(F)(F)F)c2)n[nH]c1=S,-12% [at 11.4 µM],
CC1=C(C)CC2C(=O)N(c3cccc4ccccc34)C(=O)C2C1 (stereo not given),,56.2 µM (active)
